Results filed as inconclusive are left out. A call without a number means that no potency is given here. The source made the active and inactive calls. The call rests on the fitted dose curve; in most records, active means well fitted cell-killing curve with a large enough effect in the repeat runs; inconclusive means weak or mixed curves, or effect the other way; inactive means no such curve, though single readings can be large or run the other way.
Assay: qHTS assay to identify small molecule agonists of the estrogen receptor alpha (ER-alpha) signaling pathway in the presence of an antagonist - cell viability counter screen (AID 1259386);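 further: cells exposed to compounds for 22 h at 37 °C before the viability read; nearly all actives have a fitted effect of over 30% in size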
Settings: VM7Luc4E2 viability, CellTiter-Fluor fluorescence, 22 h; series mostly up to 92.4 µM
Description: National Center for Advancing Translational Sciences [NCATS]
NIH Chemical Genomics Center [NCGC]
U.S. Environmental Protection Agency [EPA]
National Institutes of Environmental Health Sciences [NIEHS]
National Toxicology Program [NTP]
U.S. Food and Drug Administration [FDA]
Estrogen receptor (ER), a member of nuclear hormone receptor plays an important role in development, metabolic homeostasis and reproduction. Two subtypes of ER, ER-alpha and ER-beta, have similar expression patterns with some uniqueness in both types. Endocrine disrupting chemicals (EDCs) and their interactions with steroid hormone receptors like ER causes disruption of normal endocrine function. Therefore, it is important to understand the effect of environmental chemicals in ER signaling pathway. For identifying ER agonists, VM7Luc4E2 cell line has been used in the current assay.
VM7Luc4E2 cell line (provided by Denison MS, University of California) endogenously expresses full-length ER-alpha and is stably transfected with a plasmid containing four estrogen responsive elements (ERE) upstream of a luciferase reporter gene. This current screening for measuring luciferase reporter gene activity using VM7Luc4E2 cells against Tox21 10K library collection is a confirmation study on agonist mode screening in presence of ER-antagonist (ICI-182,780) at 10.0nM final concentration. The cytotoxicity of the compounds was tested in parallel by measuring the cell viability using CellTiter-Fluor assay system (Promega, Madison, WI) in the same wells.
Tox21 Assay Protocol Summary:
VM7Luc4E2 cells were cultured in phenol red free assay medium containing 10% charcoal stripped FBS for 5 days prior to the assay. The cells were dispensed at 4,000 cells in 4uL of assay medium per well into white wall/solid-bottom 1536-well plates (Corning Life Sciences, Corning, NY) using a Multidrop Combi (Thermo Fisher Scientific Inc., Waltham, MA) dispenser. After the assay plates were incubated at 37C and 5% CO2 for 24hr, 1uL of 10.0nM (final concentration) ICI-182,780 or assay buffer was added using two separate tips of Flying Reagent Dispenser (FRD, Aurora Discovery, San Diego, CA). Then 23nL of compounds dissolved in DMSO at 15 concentrations and positive controls or DMSO only was transferred to the assay plates by a Pintool station (Wako, San Diego, CA). The assay plates were incubated at 37C and 5% CO2 for 22hr. After 21hr incubation at 37C, 1uL/well CellTiter-Fluor reagent (Promega Corporation, Madison, WI) was added to each well using FRD and after 1hr incubation at 37C and 5% CO2, the fluorescence signal was measured on ViewLux plate reader (PerkinElmer, Shelton, CT).
Potency means the concentration at half of the fitted maximal effect.

Structure (SMILES)	Potency	activity change, negative = cytotoxicity
C=Cc1ccc(O)c(OC)c1	inactive	
CCc1cccc(C)c1N(C(=O)CS(=O)(=O)O)C(C)COC (stereo not given)	inactive	
Oc1cccc2c(O)cccc12	inactive	
Nc1ccc(Cl)c([N+](=O)[O-])c1	inactive	
Brc1cc(Br)cc(Br)c1	inactive	
C=C1CC[C@H]2O[C@]2(C)CC[C@@H]2[C@@H]1CC2(C)C	inactive	
CCOC(=O)OC(=O)OCC	inactive	
Nc1c(Br)cc([N+](=O)[O-])cc1Br	inactive	
Cc1ccc(N=Nc2c(O)ccc3ccccc23)c(C)c1	7.5 µM (active)	
COCCC(=O)OC	inactive	
Nc1ccc2c(S(=O)(=O)O)cccc2c1S(=O)(=O)O	inactive	
Cc1ccc(S(=O)(=O)C(I)I)cc1	68.6 µM (active)	
CN1CCN(C)CC1	inactive	
O=C1CCC(=O)N1	inactive	
CCOC=C(C(=O)OCC)C(=O)OCC	inactive	
O=c1cc[nH]cc1	inactive	
C=CCc1cc(S(=O)(=O)c2ccc(O)c(CC=C)c2)ccc1O	inactive	
CCCCCc1ccc(O)cc1	inactive	
CCCCCCCCOC(=O)c1cc(O)c(O)c(O)c1	54.5 µM (active)	
CCOC(=O)C1=NN(c2ccc(Cl)cc2Cl)C(C)(C(=O)OCC)C1 (stereo not given)	inactive	

Structure (SMILES)	Potency	activity change, negative = cytotoxicity
CCn1c2ccccc2c2ccccc21	inactive	
CCc1cccc(C)c1N(C(=O)C(=O)O)C(C)COC (stereo not given)	inactive	
[Cl][Sc]([Cl])[Cl]	inactive	
c1ccc(C[P+](c2ccccc2)(c2ccccc2)c2ccccc2)cc1	27.3 µM (active)	
CO[Si](OC)(c1ccccc1)c1ccccc1	inactive	
C=C[Si](C)(C)Cl		0.757% [at 8.39 µM] (inactive)
CCOc1nc(F)cc2nc(S(=O)(=O)Nc3c(Cl)cccc3C(=O)OC)nn12	inactive	
Cc1cc(C)c(O)c(C(C)(C)C)c1	inactive	
[Cl][Eu]([Cl])[Cl]	inactive	
CN1CCN(CCCN2c3ccccc3Sc3ccc(Cl)cc32)CC1	inactive	
CCC(C)(C)c1ccc(CC(C)CN2C[C@@H](C)O[C@@H](C)C2)cc1 (stereo not given in full)	inactive	
c1ccc(-c2ccccc2-c2ccccc2)cc1	inactive	
CSc1ccc(O)cc1C	inactive	
CCCC(=O)c1cc(O)c(O)cc1O	30.6 µM (active)	
COc1cc(/C=C/C(=O)CC(=O)/C=C/c2ccc(O)c(OC)c2)ccc1O	61.5 µM (active)	
CC/C=C(\C)C=O	inactive	
CCCCCCCCSCc1cc(C)c(O)c(CSCCCCCCCC)c1	inactive	
COc1ccc(OC)c(N=Nc2c(O)ccc3ccccc23)c1	6.11 µM (active)	
Clc1nc(C(Cl)(Cl)Cl)c(Cl)c(Cl)c1Cl	inactive	
CCCCCCCCCCCCN1CCCC1=O	inactive	
